Laboratory results reported in PubChem BioAssay.
Activity calls are given as the source filed them.

Tests used:
Albumin (Bos taurus) = Albumin (Bos taurus) (UniProt P02769); experiment: bovine serum albumin binders on microarray, profiling panel, artefact control for SMM control protein annotation, biochemical, small-molecule microarray, Alexa647 label, 635/667 nm fluorescence (AID 1118); conditions: BSA-A647 binding, fluorescence 635 nm, higher = more signal;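 further: score merges 667 nm emission intensity and signal-to-noise per printed compound spot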
Chain of Albumin (Bos taurus) (P02769 whole entry, looked up): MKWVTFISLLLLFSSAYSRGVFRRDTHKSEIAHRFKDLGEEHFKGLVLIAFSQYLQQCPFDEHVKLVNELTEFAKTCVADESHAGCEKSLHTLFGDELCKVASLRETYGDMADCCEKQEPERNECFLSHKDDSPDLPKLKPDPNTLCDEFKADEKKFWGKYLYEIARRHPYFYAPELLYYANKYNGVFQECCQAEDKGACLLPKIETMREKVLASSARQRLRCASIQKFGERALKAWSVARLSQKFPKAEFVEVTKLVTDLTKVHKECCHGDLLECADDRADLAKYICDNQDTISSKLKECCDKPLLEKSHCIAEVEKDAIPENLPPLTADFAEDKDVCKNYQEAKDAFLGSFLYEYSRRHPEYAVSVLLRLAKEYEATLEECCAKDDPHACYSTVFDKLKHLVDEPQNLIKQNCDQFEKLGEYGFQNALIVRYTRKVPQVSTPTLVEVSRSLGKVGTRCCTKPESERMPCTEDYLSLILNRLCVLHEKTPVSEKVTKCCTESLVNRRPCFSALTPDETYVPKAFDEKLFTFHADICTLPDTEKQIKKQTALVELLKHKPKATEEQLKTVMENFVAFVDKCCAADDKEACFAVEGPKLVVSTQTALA

[1] = small-molecule microarray binders of probe aXIP, primary screen, biochemical, NeuroSMM set, 635/667 nm fluorescence (AID 1119); conditions: higher = more signal, called active from +8 up or from −8 down;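 further: probe is the protein aXip251-270 applied at 1 µg/mL to compound-printed slides; binding of probe to printed compounds measured as 667 nm fluorescence plus signal to noise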
[2] = small-molecule binders of probe aNOTCH3, primary screen, biochemical, small-molecule microarray, 635/667 nm fluorescence (AID 1120); conditions: higher = more signal;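 further: probe is a biotin-tagged antibody raised against NOTCH3 rather than NOTCH3 protein; score merges spot fluorescence near 667 nm with spot signal to noise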
[3] = small-molecule binders of probe aNOTCH2, primary screen, biochemical, small-molecule microarray, 635/667 nm fluorescence (AID 1121); conditions: higher = more signal;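 further: score merges feature fluorescence read at 667 nm with its signal to noise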
[4] = biological target: Carbonic anhydrase 2 (Homo sapiens) (UniProt P00918); experiment: CAII small-molecule binders, profiling panel, biochemical, small-molecule microarray, Alexa647-labelled CAII (AID 1122); conditions: CAII-A647 binding fluorescence, higher = more signal
[5] = COS7 lysate on small-molecule microarray, probe aHis, 635 nm (AID 1123); conditions: COS7 cell lysate, fluorescence, higher = more signal;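 further: z-score combines 667nm fluorescence intensity with signal-to-noise per printed compound spot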
[6] = compound binding in COS7 lysate, probe aLAP1, primary screen, cell lysate, small-molecule microarray (AID 1124); conditions: probe aLAP1, fluorescence, higher = more signal;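 further: lysate comes from COS7 cells expressing LAP1 and is applied at 0.3 µg/mL; score merges spot fluorescence near 667 nm with signal-to-noise over triplicate slides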
Sam68 (KHDRBS1) = experiment: Sam68 small-molecule binders, primary screen, biochemical, small-molecule microarray, 635 nm fluorescence (AID 1125); conditions: small-molecule microarray binding, higher = more signal;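 further: score merges 667 nm channel intensity with signal to noise over triplicate slides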
[7] = test system: Chordin-like protein 2 (CHRDL2); experiment: CHRDL2 small-molecule binders, primary screen, biochemical, small-molecule microarray, 635 nm fluorescence (AID 1126); conditions: small-molecule microarray binding, fluorescence 635 nm; higher = more signal;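 further: printed compound slides probed with Chrdl2 protein at 4 µg/mL for 1 h at 4 C; score merges 667 nm emission intensity with signal to noise over three replicate slides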
[8] = biological target: Concanavalin-A (Canavalia ensiformis) (UniProt P02866); experiment: ConA small-molecule binders, primary screen, artefact control for SMM control protein annotation, biochemical, small-molecule microarray, Alexa647 label, 635 nm (AID 1127); conditions: ConA-A647 binding fluorescence, higher = more signal;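 further: z combines 667 nm emission intensity with signal-to-noise across three replicate slides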
Chain of Concanavalin-A (Canavalia ensiformis) (P02866 whole entry, looked up): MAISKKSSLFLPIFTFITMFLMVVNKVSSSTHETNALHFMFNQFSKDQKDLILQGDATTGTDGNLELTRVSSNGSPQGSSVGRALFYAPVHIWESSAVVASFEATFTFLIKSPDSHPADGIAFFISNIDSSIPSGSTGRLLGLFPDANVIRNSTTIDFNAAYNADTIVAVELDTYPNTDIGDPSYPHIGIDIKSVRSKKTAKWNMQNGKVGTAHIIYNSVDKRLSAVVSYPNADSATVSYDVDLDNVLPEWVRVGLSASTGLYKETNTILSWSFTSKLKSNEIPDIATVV

[9] = anti-His antibody binders, primary screen, artefact control for SMM control protein annotation, biochemical, small-molecule microarray, 635 nm fluorescence (AID 1128); conditions: anti-His Alexa647 antibody binding, higher = more signal;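 further: score merges feature fluorescence with signal-to-noise for each printed compound spot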
[10] = test system: Human papillomavirus type 1a E7 protein (residues 1-88); experiment: HPV1a E7 small-molecule binders, primary screen, biochemical, small-molecule microarray, residues 1-88, 635 nm (AID 1129); conditions: small-molecule microarray binding, fluorescence 635 nm; higher = more signal
[11] = biological target: Focal adhesion kinase 1 (Homo sapiens) (UniProt Q05397); experiment: small-molecule microarray binders of FAK, primary screen, biochemical, 635/667 nm fluorescence, BSA, DTT (AID 1130); conditions: PTK2 binding, 635 nm fluorescence, higher = more signal;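 further: composite of spot emission at 667 nm and signal to noise over triplicate slides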
Chain of Focal adhesion kinase 1 (Homo sapiens) (Q05397 whole entry, looked up): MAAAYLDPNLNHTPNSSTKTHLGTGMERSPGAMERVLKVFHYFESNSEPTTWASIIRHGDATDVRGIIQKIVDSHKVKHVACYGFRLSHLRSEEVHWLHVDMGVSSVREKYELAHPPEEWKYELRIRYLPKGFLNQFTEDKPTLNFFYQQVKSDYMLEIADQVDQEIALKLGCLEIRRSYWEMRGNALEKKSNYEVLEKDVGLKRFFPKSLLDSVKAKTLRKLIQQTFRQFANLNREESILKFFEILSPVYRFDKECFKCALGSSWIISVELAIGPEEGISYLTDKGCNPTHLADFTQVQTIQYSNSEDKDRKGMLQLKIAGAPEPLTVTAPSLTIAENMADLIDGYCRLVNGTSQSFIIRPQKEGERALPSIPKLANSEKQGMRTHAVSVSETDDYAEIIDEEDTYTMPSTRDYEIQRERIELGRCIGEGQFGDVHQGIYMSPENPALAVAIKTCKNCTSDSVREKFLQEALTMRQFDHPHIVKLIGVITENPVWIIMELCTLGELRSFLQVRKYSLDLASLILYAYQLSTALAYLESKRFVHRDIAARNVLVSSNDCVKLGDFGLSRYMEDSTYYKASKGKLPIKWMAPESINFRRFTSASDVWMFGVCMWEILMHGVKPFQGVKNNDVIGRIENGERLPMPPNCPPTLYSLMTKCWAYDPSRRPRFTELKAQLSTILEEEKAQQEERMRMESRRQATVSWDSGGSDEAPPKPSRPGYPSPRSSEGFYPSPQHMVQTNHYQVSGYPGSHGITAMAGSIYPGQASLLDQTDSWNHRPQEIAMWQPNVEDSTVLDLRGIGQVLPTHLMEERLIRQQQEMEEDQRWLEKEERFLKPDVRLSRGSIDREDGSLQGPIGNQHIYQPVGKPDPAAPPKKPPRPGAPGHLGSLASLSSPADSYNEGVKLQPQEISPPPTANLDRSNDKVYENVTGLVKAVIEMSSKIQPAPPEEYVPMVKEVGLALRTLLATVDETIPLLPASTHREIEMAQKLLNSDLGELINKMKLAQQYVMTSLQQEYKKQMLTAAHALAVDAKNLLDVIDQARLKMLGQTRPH

[12] = test system: Fibrinogen (Alexa647-labelled); experiment: fibrinogen binders on compound microarrays, profiling panel, artefact control for SMM control-protein annotation, biochemical, small-molecule microarray, 635/667 nm fluorescence (AID 1131); conditions: fibrinogen-A647 binding fluorescence, higher = more signal;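 further: z-score merges 667 nm fluorescence with per-spot signal-to-noise over triplicate slides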
[13] = biological target: Follistatin (Homo sapiens) (UniProt P19883); experiment: follistatin binders on small-molecule microarrays, primary screen, biochemical, small-molecule microarray, 635/667 nm fluorescence (AID 1132); conditions: FST binding, 635 nm fluorescence, higher = more signal
Chain of Follistatin (Homo sapiens) (P19883 whole entry, looked up): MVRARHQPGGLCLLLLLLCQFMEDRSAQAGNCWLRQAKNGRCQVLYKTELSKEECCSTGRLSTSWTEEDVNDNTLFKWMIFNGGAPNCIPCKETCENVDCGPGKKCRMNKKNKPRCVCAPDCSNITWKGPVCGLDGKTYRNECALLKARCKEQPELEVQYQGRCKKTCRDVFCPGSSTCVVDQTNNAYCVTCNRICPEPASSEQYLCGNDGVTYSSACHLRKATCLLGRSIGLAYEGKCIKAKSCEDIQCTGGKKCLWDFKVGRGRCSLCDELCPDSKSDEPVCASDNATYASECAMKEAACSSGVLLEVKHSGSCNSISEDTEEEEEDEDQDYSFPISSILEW

[14] = biological target: Fibroblast growth factor 2 (Homo sapiens) (UniProt P09038); experiment: FGF2 binders on small-molecule microarrays, primary screen, biochemical, small-molecule microarray, 635/667 nm fluorescence (AID 1133); conditions: small-molecule microarray binding, FGF2, fluorescence 635/667; higher = more signal
Chain of Fibroblast growth factor 2 (Homo sapiens) (P09038 whole entry, looked up): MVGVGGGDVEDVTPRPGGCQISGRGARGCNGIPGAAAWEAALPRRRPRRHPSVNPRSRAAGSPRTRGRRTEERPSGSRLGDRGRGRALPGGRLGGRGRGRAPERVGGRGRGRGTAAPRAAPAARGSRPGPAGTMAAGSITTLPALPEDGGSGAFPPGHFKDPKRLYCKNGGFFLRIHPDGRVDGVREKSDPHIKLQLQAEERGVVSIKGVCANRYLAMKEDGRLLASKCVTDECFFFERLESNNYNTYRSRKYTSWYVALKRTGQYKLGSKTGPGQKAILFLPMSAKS

[15] = mitochondrial membrane potential change in A549 cells, profiling panel, cell-based, JC-1 fluorescence, basal, 24 h, 100 nL (AID 1138); conditions: higher = more signal;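 further: A549 lung adenocarcinoma cells under basal conditions with no added stimulus; test concentration not given here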
Lefty1 = Lefty1 binders on small-molecule microarrays, primary screen, biochemical, small-molecule microarray, 635/667 nm fluorescence (AID 1139); conditions: small-molecule microarray binding, fluorescence 635/667; higher = more signal
[16] = test system: wheat germ agglutinin (Triticum aestivum), Alexa647-labelled; experiment: wheat germ agglutinin binders on compound microarrays, profiling panel, artefact control for SMM control-protein annotation, biochemical, small-molecule microarray, 635/667 nm fluorescence (AID 1140); conditions: WGA-A647 binding, 635 nm fluorescence, higher = more signal;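 further: score merges 667 nm feature emission with signal to noise over triplicate slides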
[17] = biological target: Luciferin 4-monooxygenase (Photinus pyralis) (UniProt P08659); experiment: firefly luciferase enzyme inhibitors, primary screen, biochemical, luminescence, purified enzyme, 2006 set (AID 1141); conditions: SteadyGlo luminescence, 30 min, higher = more signal, called active from +8 up or from −8 down;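 further: cell-free assay with purified firefly luciferase at 100 ng per well in PBS; test concentration not given here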
Chain of Luciferin 4-monooxygenase (Photinus pyralis) (P08659 whole entry, looked up): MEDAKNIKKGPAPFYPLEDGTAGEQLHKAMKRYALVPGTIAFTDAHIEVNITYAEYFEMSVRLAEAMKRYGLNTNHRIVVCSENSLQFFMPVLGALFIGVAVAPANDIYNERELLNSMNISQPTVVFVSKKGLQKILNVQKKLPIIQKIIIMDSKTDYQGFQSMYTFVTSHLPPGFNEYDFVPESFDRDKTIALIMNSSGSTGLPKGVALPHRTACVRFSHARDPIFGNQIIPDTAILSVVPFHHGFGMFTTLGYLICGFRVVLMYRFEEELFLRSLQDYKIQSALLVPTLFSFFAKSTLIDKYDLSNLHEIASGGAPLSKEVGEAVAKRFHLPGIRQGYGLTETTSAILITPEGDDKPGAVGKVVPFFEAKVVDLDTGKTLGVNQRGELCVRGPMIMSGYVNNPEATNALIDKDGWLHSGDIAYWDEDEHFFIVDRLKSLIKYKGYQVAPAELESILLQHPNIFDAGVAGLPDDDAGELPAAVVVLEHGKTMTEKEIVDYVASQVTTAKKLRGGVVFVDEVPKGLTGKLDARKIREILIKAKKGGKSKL

Row | SMILES | composite z-score (Albumin (Bos taurus)) | composite Z-score [1] | composite z-score [2] | composite z-score [3] | composite z-score [4] | composite z-score [5] | composite z-score [6] | composite z-score (Sam68 (KHDRBS1)) | composite z-score [7] | composite z-score [8] | composite z-score [9] | composite z-score [10] | composite z-score [11] | composite z-score [12] | composite z-score [13] | composite z-score [14] | z-score [15] | composite z-score (Lefty1) | composite z-score [16] | z-score [17]
1 | COCCOC(=O)N1C(=O)[C@@]2(c3cc(C#CCCO)ccc31)[C@H](C(N)=O)[C@H]1C(=O)O[C@H](c3ccccc3)[C@H](c3ccccc3)N1[C@@H]2c1ccc(O)cc1 | 0.205 | -0.516 (inactive) | -0.159 | -0.118 | 0.463 | 0.387 | 0.505 | 0.0991 | -0.464 | -0.332 | -0.0637 | -0.469 | -0.167 | 0.141 | -0.15 | 0.0091 | 0.0757 | -0.431 | 0.115 | -0.381 (inactive)
2 | O=C(NC1CC1)[C@@H]1c2ccccc2C(=O)N(Cc2ccccc2Cl)[C@H]1c1ccc(CO)cc1 | -0.243 | 0.0965 (inactive) | 0.0765 | -0.0411 | 0.633 | 2.33 | 0.108 | 1.33 | 0.516 | 1.02 | 3.06 | 0.981 | 1.06 | 0.57 | 1.33 | 1.32 | 3.13 | 0.233 | 0.447 | -1.44 (inactive)
3 | C=CCC(OC(C)=O)[C@@H]1[C@@H](N(Cc2ccc(-c3cccc(C(F)(F)F)c3)o2)C(=O)c2ccc(C)cc2)c2cc(OCCCO)ccc2N1C(=O)Cc1ccc2ccccc2c1 (stereo not given in full) | -0.257 | 0.421 (inactive) | -0.0702 | -0.153 | -0.253 | -0.275 | -0.472 | -2.05 | 0.264 | -0.594 | 0.357 | -1.49 | 0.0103 | 0.658 | 0.107 | -0.358 | 0.71 | -0.454 | 0.234 | -0.453 (inactive)
4 | CCC[C@@H]1C[C@@]1(CCC)[C@@H](NS(=O)(=O)c1cccc2cccnc12)c1ccc(Cl)cc1 | 0.659 | -0.421 (inactive) | 0.0496 | -0.106 | 0.457 | 1.81 | -0.119 | 0.403 | -0.955 | 0.492 | 0.265 | 1.06 | 0.249 | 0.285 | 0.0155 | -1.68 | 2.3 | -0.605 | 0.701 | 0.19 (inactive)
5 | COc1ccc(/C=C/C=O)cc1 | -0.85 | -0.174 (inactive) | -0.0032 | -0.0468 | -0.206 | -0.513 | 0.0998 | -0.235 | 0.309 | -0.415 | 0.0874 | -0.238 | -0.0113 | -1.76 | 0.853 | 0.138 | 0.769 | 0.321 | -0.367 | -0.756 (inactive)
6 | COC(=O)[C@@]1(Cc2ccc(F)cc2)[C@H]2c3cc(C(=O)N(C)C)n(Cc4ccc(Cl)c(C(F)(F)F)c4)c3C[C@H]2CN1C(=O)c1ccccc1 | 1.03 | 0.623 (inactive) | 0.405 | 0.266 | 0.77 | 3.26 | 1.05 | 1.31 | -0.899 | 1.15 | 2.56 | 1.22 | 1.14 | 1.01 | 0.909 | -0.542 | 1.98 | -0.764 | 1.4 | 1.04 (inactive)
7 | CCCCCCc1nc(-c2ccc(OC)nc2)cc2c1[Si](C(C)C)(C(C)C)O[C@H]2c1ccccc1 | -0.807 | 0.131 (inactive) | -0.0864 | -0.166 | -0.0224 | 0.0277 | -0.08 | -0.187 | 1.12 | 0.0837 | -0.133 | -0.484 | 0.0202 | -0.51 | 0.885 | 0.896 | -0.959 | 1.44 | 0.211 | 0.974 (inactive)
8 | Cc1ccc(S[C@]2(C(=O)O)CC(=O)N(C(C)C)[C@@H]2c2ccc(CO)cc2I)cc1 | 0.162 | 0.556 (inactive) | 0.208 | 0.164 | 0.566 | 1.99 | 0.73 | 0.784 | -0.17 | 1.03 | 3.36 | 0.476 | 0.929 | 0.432 | 1.12 | 0.253 | 1.33 | -0.176 | 0.939 | -2.26 (inactive)
9 | C[C@@]1([C@@H](NC(=O)c2ccc(-c3ccccc3)cc2)c2ccc(Cl)cc2)C[C@H]1C1CCCCC1 | 0.688 | -0.286 (inactive) | 0.305 | -0.0527 | 0.302 | 2.21 | 0.0789 | 1.29 | -0.564 | 1.01 | 2.1 | 1.15 | 0.473 | 0.869 | 0.663 | -0.246 | 0.532 | 0.112 | 0.695 | 0.321 (inactive)
10 | C=CCNC(=O)[C@@H]1[C@H]2C(=O)O[C@H](c3ccccc3)[C@H](c3ccccc3)N2[C@H](c2ccc(O)cc2)[C@@]12C(=O)N(C(=O)OCCOC)c1ccc(C#CCNC(N)=O)cc12 | 0.803 | 0.797 (inactive) | -0.0247 | -0.0393 | 0.552 | 0.737 | 0.731 | 1.16 | 0.155 | 1.1 | 0.2 | 1.16 | 1.23 | 0.746 | 1.18 | 1.45 | -0.564 | 1.03 | 0.834 | -1.43 (inactive)
11 | NCCCCCCNC(=O)[C@@H]1C[C@@H]2C(=O)NCC(=O)N2[C@@H]1c1ccc(O)cc1 | 0.741 | 0.706 (inactive) | -0.232 | -0.124 | 0.4 | 0.738 | 0.0946 | 1.28 | 1.17 | 1.17 | 1.2 | 1.14 | 0.183 | 0.971 | 1.46 | 1.62 | -0.614 | 1.63 | 0.846 | 1.14 (inactive)
